AID504770 = growth inhibition of E. coli YBA685, primary screen, V. cholerae RctB inhibitors; E. coli YBA685 rctB-dependent plasmid, OD600 growth, 3 h; stronger effect = lower value; z-score (no concentration beside the values); actives 0.27% (n = 130,000); in the data active = z-score below about -2, passing the limit was not always enough
Polio RdRp inh = poliovirus RdRp elongation inhibitors, primary screen, biochemical, fluorescence polarization, total intensity; Genome polyprotein (Poliovirus type 1 (strain Mahoney)), P03300; poliovirus polymerase elongation; stronger effect = lower value; % elongation, % (compound at 16.7 µg/mL); actives 0.66% (n = 150,000); AID 588519, 2011; in the data active = % elongation below about 90%
Mtb MenB inh = M. tuberculosis MenB inhibitors, primary screen, biochemical, absorbance; inhibition, % (test concentration not listed); MenB enzyme assay, absorbance read-out; 1,4-dihydroxy-2-naphthoyl-CoA synthase (Mycobacterium tuberculosis (strain ATCC 25618 / …; AID 540299, 2011; actives 0.43% (n = 100,000); in the data active = inhibition above about 21%, passing the limit was not always enough
Mtb MbtI inh = MbtI salicylate synthase inhibitors, primary screen, biochemical, fluorescence intensity; P9WFX0; purified MbtI enzyme, fluorescence intensity read-out; inhibition, % (test concentration not listed); actives 0.89% (n = 100,000); AID 493033, 2011; in the data active = inhibition mostly above about 56%, no sharp cut-off; inactive = mostly below about 77%
Hits are given with their value; – = inactive; · = not tested or not shown. Compounds with a hit are over-represented: about 1.4% of the library has one in this group of screens.

SMILES	AID504770	Polio RdRp inh	Mtb MenB inh	Mtb MbtI inh
c1ccc(CN2CCN(Cc3ccc4c(c3)OCCO4)CC2)cc1	–	–	–	–
COc1ccc(CNCCN2CCOCC2)cc1	–	–	28	–
COc1ccc(-c2oc3ncn4nc(COc5ccc(Cl)cc5)nc4c3c2-c2ccc(OC)cc2)cc1	·	55	·	·
O=C1CC(Sc2cccs2)C(=O)N1c1ccccc1 (stereo unspecified)	–	·	·	·
COc1cc(C2=Nc3c(c(C)nn3-c3ccccc3)P(=O)(N3CCOCC3)O2)cc(OC)c1OC (stereo unspecified)	–	–	–	–
CN(C)C1CCS(=O)(=O)C1 (stereo unspecified)	–	–	–	–
O=C1C2CN3CCN(C2)CC1(c1ccccc1)C3	–	·	·	–
Fc1cccc(F)c1C=Nc1ccc(-c2nc3ccccc3[nH]2)cc1	–	–	·	–
COc1ccc(-c2noc(-c3ccc(NC4CCCC4)c([N+](=O)[O-])c3)n2)cc1OC	·	79	·	·
CCCn1c(=O)[nH][nH]c1=S	–	–	–	88
O=C1Cc2ccccc2C(=O)N1Cc1ccc2c(c1)OCO2	–	75	·	–
Cc1[nH]c(=S)sc1CC(=O)N(C)Cc1ccccc1Cl	–	–	–	76
CCOC(=O)c1ccc(-n2c(N)c(C(=O)N3CCCC3)sc2=S)cc1	–	–	–	93
N#Cc1cccc(N2C(=O)C=CC2=O)c1	-2.8	·	·	·
CC(C)(C)NC(=O)Cc1ccccc1	–	–	38	–
CN(C)CCCNCc1cccn1C	–	85.0	–	–
CCOC(=O)/C(C#N)=C\N1CCOCC1	–	–	–	–
N#Cc1cc(-c2ccccc2C(F)(F)F)no1	-2.6	–	–	–
COc1ccc(CN(CC(=O)NC2CCCC2)C(=O)Cn2nnc(-c3ccc(OC)cc3)n2)cc1	–	–	33	–
CN1C(=O)/C(=C/c2cn(CC(=O)N3CCCC3)c3ccccc23)C(=O)NC1=S	–	–	–	–
CCc1nc(Nc2ccc(F)c(Cl)c2)c2c3c(sc2n1)CCCC3	·	85	·	·
COCCCn1c(-c2cc3ccccc3o2)csc1=Nc1ccccc1F	–	–	–	–
COCCn1c(=S)[nH]c2sc(C)c(C)c2c1=O	–	80	–	100
CC(C)Cc1csc2ncnc(NCCO)c12	–	88.0	–	–
O=C(OCC(=O)N1CCCC1=O)c1cccc(S(=O)(=O)NCc2ccccc2)c1	–	–	–	–
SMILES	AID504770	Polio RdRp inh	Mtb MenB inh	Mtb MbtI inh
CC(c1ccccc1)n1c(=S)[nH]c2ccccc21 (stereo unspecified)	–	–	–	89
Cc1ccc2cc(C#N)c(N3CCCN(C(=O)C4CCCCC4)CC3)nc2c1	–	–	–	–
CC1SC(=S)NN1c1ccccc1 (stereo unspecified)	–	–	·	88
C=CCn1c(Cc2ccc(OC)c(Cl)c2)n[nH]c1=S	–	–	–	91
Cc1cnc(C(=O)OCc2cc(Cl)c3c(c2)OCCO3)cn1	–	–	–	–
Cc1sc2c(c1C)C1=NS(=O)(=O)CCN1C=N2	–	76	–	–
CC(=O)N(c1ccc(Cl)cc1)C1C=CS(=O)(=O)C1 (stereo unspecified)	-2.5	·	·	·
Cc1ccc(NC(=O)Nc2cn(CC(C)C)c(=O)c3ccccc23)cc1N(C)C	·	73	·	·
O=C(NC(=S)N1CCc2ccccc21)C1CCCC1	–	–	–	–
O=C(O)c1ccc(C(=O)O)c(C(=O)c2ccccc2)c1	–	·	·	·
O=C(CSc1ncccc1C(=O)Nc1ccnn1Cc1cccnc1)Nc1ccc2c(c1)OCO2	–	–	–	–
COc1cc2cc3c4c(cc(OC)c(OC)c4c2cc1OC)CCN3C	–	18	–	·
C1CCC(N2CCN(C3CCCC3)CC2)C1	–	–	32	–
CCN(CC)S(=O)(=O)c1ccc(-c2csc(Nc3cccc(OC)c3)n2)cc1	–	–	–	·
c1ccc(Cn2c(Nc3ccccc3)nc3ccccc32)cc1	–	–	–	–
CCN(CC)CCOC(=O)c1ccc(NC(=O)c2cc3cc(OC)ccc3oc2=O)cc1	·	–	·	·
O=C(OCn1nnc2ccccc2c1=O)C1COc2ccccc2O1 (stereo unspecified)	–	–	–	58.3
CC(C)c1cccc(C(C)C)c1O	·	–	–	–
CN(C)S(=O)(=O)c1cccc(C(=O)NC(C)(C)C)c1	–	–	·	–
CN(Cc1csc(Nc2ccccc2)n1)Cc1cccs1	–	–	–	–
Cc1nn(CCc2nc(C(C)(C)C)cs2)c2[nH]c(=O)cc(C(F)(F)F)c12	–	–	·	–
CC1(C)c2sc(=O)[nH]c2SC2C(=O)N(c3ccc(Br)cc3)C(=O)C21 (stereo unspecified)	–	–	–	–

Compound activity (PubChem)
